Targets with a hit are over-represented here; the source holds about 7,900 in all. About 0.6% of all pairs of compound and target were hits.
Compound: c1cc(OCCN2CCCCC2)cc(-c2n[nH]c3ccc(-c4nnc[nH]4)cc23)c1
Assay: log2 fold change, soluble protein after heating vs DMSO (PISA); higher = thermal stabilisation; K562 cells, 10 uM, 30 min; active = over 0.2 and 3.5 SD of the protein, either way, in both replicates (recomputed)
Method in brief: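 K562 cells at 2×10^6 cells/mL were treated with 10 μM compound for 30 min. Aliquots were heated for 3 min across 48°C-58°C, pooled, and extracted in PBS with 0.5% NP-40 at 4°C; soluble protein was the supernatant after 21,000xg for 90 min. Soluble protein was quantified by TMTpro 16plex LC-MS/MS with channel sums equalised, and reported as log2 fold change in thermal stability against DMSO controls, with values from duplicates.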

UniProt Q14978, sequence (Q14978 whole entry, looked up): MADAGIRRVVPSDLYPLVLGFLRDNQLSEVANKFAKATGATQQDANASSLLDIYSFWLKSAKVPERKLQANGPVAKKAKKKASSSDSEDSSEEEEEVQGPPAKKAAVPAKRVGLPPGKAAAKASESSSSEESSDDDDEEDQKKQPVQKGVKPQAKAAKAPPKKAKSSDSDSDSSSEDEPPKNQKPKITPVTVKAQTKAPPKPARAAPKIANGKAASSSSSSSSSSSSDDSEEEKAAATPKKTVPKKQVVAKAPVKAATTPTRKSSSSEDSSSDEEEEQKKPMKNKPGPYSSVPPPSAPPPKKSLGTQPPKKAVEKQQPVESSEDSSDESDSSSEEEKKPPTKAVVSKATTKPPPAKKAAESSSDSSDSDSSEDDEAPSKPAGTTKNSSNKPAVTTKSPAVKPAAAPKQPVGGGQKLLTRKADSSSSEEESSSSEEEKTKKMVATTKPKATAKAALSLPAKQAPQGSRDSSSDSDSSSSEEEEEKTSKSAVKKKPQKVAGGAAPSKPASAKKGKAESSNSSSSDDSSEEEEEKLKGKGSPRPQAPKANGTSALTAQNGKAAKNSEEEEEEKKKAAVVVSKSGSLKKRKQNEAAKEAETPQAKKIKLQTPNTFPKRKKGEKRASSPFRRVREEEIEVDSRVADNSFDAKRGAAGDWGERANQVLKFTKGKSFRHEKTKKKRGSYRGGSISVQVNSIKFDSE
UniProt Q9UBD5, sequence (Q9UBD5 whole entry, looked up): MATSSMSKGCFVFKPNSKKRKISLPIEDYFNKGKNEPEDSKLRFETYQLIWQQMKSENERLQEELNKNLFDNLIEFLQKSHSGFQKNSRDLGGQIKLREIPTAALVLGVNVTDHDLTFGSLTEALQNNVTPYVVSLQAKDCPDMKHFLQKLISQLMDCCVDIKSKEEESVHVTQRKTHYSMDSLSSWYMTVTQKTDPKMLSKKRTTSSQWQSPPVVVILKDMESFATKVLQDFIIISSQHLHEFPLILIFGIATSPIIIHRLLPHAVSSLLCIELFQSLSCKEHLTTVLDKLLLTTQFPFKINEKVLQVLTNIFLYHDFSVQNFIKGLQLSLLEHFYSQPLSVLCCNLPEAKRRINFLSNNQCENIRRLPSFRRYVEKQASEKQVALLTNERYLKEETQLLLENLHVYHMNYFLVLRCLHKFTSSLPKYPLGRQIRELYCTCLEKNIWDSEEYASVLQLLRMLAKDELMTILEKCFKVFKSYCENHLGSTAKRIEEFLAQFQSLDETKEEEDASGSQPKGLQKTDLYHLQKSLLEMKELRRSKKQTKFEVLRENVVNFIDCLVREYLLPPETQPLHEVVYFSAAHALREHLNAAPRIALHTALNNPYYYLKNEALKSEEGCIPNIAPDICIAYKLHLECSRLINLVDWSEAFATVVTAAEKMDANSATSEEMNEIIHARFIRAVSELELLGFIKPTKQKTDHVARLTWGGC
UniProt Q15021, sequence (Q15021 whole entry, looked up): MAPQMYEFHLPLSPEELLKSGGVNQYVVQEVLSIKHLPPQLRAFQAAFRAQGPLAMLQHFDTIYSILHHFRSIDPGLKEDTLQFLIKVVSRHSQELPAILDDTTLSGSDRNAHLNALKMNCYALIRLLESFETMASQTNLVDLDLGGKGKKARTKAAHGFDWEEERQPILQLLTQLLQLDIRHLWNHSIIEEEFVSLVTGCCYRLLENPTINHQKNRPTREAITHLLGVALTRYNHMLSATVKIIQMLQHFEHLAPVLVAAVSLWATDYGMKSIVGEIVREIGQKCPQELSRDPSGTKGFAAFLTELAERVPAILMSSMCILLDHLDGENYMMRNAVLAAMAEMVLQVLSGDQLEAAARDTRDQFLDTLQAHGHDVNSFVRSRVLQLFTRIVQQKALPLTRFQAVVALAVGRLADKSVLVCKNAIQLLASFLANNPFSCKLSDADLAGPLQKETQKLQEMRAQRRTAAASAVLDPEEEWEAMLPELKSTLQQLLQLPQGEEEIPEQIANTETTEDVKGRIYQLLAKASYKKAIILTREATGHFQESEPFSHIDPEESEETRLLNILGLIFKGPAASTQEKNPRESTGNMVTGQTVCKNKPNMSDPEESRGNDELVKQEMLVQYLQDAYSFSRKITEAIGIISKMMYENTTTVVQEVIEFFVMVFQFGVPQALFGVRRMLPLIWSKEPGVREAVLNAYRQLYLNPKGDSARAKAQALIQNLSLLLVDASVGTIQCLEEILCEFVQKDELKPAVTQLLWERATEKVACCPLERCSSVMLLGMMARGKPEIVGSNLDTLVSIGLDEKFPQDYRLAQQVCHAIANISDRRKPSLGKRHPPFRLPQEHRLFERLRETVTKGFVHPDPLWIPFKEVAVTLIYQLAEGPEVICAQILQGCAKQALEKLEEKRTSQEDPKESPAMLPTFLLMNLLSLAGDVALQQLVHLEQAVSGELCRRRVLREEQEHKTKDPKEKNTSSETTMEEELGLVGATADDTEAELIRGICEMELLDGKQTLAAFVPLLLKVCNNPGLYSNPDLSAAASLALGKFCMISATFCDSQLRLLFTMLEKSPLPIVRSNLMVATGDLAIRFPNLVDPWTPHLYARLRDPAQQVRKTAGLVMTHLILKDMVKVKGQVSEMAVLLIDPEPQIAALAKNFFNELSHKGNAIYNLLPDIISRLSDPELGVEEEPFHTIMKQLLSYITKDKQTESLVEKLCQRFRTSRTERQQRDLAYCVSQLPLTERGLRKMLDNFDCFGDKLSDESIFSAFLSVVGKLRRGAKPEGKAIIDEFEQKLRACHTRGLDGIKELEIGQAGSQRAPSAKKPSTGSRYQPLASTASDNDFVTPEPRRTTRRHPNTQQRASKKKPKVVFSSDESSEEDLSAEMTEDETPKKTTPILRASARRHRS
UniProt P43246, sequence (P43246 whole entry, looked up): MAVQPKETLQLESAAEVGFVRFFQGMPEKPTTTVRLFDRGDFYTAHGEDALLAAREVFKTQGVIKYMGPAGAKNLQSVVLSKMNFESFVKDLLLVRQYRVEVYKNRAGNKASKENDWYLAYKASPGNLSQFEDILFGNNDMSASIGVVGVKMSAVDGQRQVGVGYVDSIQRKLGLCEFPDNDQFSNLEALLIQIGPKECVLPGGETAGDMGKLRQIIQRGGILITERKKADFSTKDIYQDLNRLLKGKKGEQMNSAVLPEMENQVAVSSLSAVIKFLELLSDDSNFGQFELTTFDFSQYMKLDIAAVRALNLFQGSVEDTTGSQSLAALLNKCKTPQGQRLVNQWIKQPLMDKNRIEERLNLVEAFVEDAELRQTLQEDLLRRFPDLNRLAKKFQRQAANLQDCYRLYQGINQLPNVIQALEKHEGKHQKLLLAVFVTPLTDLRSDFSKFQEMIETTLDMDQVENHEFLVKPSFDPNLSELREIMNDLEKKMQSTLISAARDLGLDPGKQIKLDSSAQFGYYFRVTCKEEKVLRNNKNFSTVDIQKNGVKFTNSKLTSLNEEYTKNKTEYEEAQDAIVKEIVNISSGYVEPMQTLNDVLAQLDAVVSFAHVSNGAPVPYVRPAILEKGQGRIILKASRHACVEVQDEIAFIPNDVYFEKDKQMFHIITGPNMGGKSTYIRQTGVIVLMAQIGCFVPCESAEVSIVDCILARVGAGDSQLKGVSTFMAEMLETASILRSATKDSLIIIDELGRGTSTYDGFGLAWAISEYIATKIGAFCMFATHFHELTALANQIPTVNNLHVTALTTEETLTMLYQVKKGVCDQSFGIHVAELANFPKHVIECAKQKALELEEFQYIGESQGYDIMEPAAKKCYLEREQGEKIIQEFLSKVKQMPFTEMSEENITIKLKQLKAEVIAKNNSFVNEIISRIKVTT
UniProt Q9HCE1, sequence (Q9HCE1 whole entry, looked up): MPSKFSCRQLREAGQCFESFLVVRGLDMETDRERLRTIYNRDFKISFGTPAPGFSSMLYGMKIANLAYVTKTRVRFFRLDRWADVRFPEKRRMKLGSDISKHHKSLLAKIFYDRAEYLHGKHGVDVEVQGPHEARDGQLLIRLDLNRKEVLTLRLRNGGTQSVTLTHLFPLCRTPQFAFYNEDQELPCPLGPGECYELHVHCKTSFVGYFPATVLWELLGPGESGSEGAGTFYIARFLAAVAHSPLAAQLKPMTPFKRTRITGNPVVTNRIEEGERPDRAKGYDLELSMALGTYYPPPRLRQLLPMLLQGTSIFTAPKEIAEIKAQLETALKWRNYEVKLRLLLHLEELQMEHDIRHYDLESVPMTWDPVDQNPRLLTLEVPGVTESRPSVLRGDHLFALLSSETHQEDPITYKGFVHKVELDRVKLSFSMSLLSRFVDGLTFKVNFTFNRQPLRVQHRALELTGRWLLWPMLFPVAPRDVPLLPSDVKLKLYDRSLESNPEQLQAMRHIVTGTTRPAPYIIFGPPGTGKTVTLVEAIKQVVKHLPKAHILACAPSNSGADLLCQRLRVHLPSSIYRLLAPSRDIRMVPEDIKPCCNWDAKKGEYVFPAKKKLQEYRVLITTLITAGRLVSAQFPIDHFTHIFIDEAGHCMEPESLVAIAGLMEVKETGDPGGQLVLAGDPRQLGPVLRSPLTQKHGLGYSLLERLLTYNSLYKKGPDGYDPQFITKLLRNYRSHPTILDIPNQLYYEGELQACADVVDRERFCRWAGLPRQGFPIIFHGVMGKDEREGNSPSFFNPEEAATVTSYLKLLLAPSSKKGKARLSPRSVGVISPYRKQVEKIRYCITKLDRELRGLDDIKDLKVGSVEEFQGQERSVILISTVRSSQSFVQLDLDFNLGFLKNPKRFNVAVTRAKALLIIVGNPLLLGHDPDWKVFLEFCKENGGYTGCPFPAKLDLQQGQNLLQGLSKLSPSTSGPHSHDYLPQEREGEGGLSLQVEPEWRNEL
UniProt O14950, sequence (O14950 whole entry, looked up): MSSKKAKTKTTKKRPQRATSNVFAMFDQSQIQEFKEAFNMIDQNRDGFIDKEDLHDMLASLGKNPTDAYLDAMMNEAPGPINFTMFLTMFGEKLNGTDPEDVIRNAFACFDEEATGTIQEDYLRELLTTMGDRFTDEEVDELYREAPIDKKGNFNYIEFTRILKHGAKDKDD
UniProt P15531, sequence (P15531 whole entry, looked up): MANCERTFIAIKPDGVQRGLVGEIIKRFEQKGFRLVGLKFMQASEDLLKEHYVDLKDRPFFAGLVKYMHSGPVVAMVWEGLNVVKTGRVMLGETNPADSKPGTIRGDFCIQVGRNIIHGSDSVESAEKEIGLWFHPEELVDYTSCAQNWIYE

log2 fold change, inactive:
NFATC2 (UniProt Q13469) -0.258
MRPS18B (UniProt Q9Y676) -0.026
PACS1 (UniProt Q6VY07) -0.113
NUP205 (UniProt Q92621) -0.069
NA, A0A0B4J2A0 -0.012
OSBP (UniProt P22059) -0.066
MKNK1 (UniProt Q9BUB5) -0.042
NMNAT1 (UniProt Q9HAN9) -0.174
MRPS25 (UniProt P82663) -0.074
NME1 isoform 2 (UniProt P15531) -0.253
MRPL47 (UniProt Q9HD33) 0.336
NDUFA12 (UniProt Q9UI09) -0.033
MOV10 (UniProt Q9HCE1) -0.164
MTHFD1, A0A384N5Y3 0.041
MRPS5 (UniProt P82675) -0.018
NFATC2IP (UniProt Q8NCF5) -0.011
NOL11 (UniProt Q9H8H0) -0.041
NDUFA6 (UniProt P56556) -0.011
OSBPL8 (UniProt Q9BZF1) -0.129
NOSIP (UniProt Q9Y314) 0.019
NR2C2 isoform 2 (UniProt P49116) -0.04
NDUFB8 (UniProt O95169) -0.036
NQO1 (UniProt P15559) 0.068
MSH2 (UniProt P43246) -0.003
MT-ATP6 (UniProt P00846) -0.04
MRPS2 (UniProt Q9Y399) -0.01
NOB1 (UniProt Q9ULX3) 0.038
MPP1 (UniProt Q00013) -0.059
NUCKS1 (UniProt Q9H1E3) 0.079
ORC3 isoform 2 (UniProt Q9UBD5) -0.188
NOLC1 isoform 2 (UniProt Q14978) -0.183
NEDD4 isoform 4 (UniProt P46934) 0.013
MRPS22 (UniProt P82650) -0.006
MSTO1 (UniProt Q9BUK6) 0.017
NCAPD2 (UniProt Q15021) -0.002
MYL12B (UniProt O14950) 0.026
NEU1 (UniProt Q99519) -0.063
NA, A0A096LPI6 -0.015
MRPS33 (UniProt Q9Y291) -0.052

Reference: the supplement of paper PMC10849652
